From ChEMBL document CHEMBL4513146, “CO-ADD screening of Karazin Kharkiv National University (Ukraine) compounds” come the findings set out here.

Entries with a potency or affinity are not part of this list.

In assay [1] the test system is Staphylococcus aureus. As to conditions: Concentration 32 ug.mL-1;; ASSAY_TEST Inhibition of Bacterial Growth; detection method Absorption (OD600); MEDIA CAMHB; plate type 384well; NBS; CORNING #3640; time 18 hr.
In assay [2] the test system is Escherichia coli. The following applies: Concentration 32 ug.mL-1;; ASSAY_TEST Inhibition of Bacterial Growth; detection method Absorption (OD600); MEDIA CAMHB; plate type 384well; NBS; CORNING #3640; time 18 hr.

The Inhibition is the drop in the measured response relative to a control, in per cent. Take `O=c1c2nnc(SCc3ccccc3)n2ccn1-c1ccc(Br)cc1`: the figures for the Inhibition in assay [1] and in assay [2] were 12.69% and -3.8%, respectively.

In the case of `Cc1c(Cl)cccc1-n1ccn2c(=O)n(Cc3cccc(Cl)c3)nc2c1=O`, the Inhibition in assay [1] is 7.64%; in assay [2], -4.76%.

Take `COc1ccc(CCn2c(=O)c3sccc3n3c(=O)n(Cc4ccccc4Cl)nc23)cc1OC`: the Inhibition in assay [1] is 1.03%; in assay [2], -4.64%.

For `COc1ccc(C(=O)CSc2nnc3c(=O)n(-c4ccccc4)ccn23)cc1OC`, the Inhibition in assay [1] is -10.93%; in assay [2] it was -14.26%.

As to `CCCCn1c(=O)c2sccc2n2c(CCC(=O)Nc3ccc(OC(F)(F)F)cc3)nnc12`, the Inhibition is reported as 0.43% in assay [1] and -8.31% in assay [2].

For the compound `CCCCN(CC)c1ccc2nnc(CCc3nc(-c4ccc(Br)cc4)no3)n2n1`, the Inhibition in assay [1] is recorded as 6.29%; in assay [2] it was -0.23%.

Consider `COc1ccc(-c2cc3c4nn(CC(=O)NCc5ccc(Cl)cc5)c(=O)n4ccn3n2)cc1`, for which the Inhibition was 12.72% in assay [1] and 5.93% in assay [2].

On to `COc1ccc(NC(=O)c2ccc3nn(CC(=O)Nc4ccc(C(C)C)cc4)c(=O)n3c2)cc1`, for which the Inhibition in assay [1] is given as 9.69%; in assay [2] it was -3.43%.

Consider `CCOc1ccc(NC(=O)Cn2nc3c(N4CCCC(C)C4)nccn3c2=O)cc1` (centres undefined), for which the Inhibition is 4.96% in assay [1] and -4.53% in assay [2].

With `Cc1ccc(Oc2nc3ccccc3n3c(=O)n(CC(=O)Nc4ccccc4C(F)(F)F)nc23)cc1`, the Inhibition is 11.78% in assay [1] and 1.07% in assay [2].

Regarding `COc1cccc(NC(=O)Cn2nc3ccc(-c4ccc(C)c(C)c4)nn3c2=O)c1`, the Inhibition is recorded as -14.65% in assay [1] and -17.62% in assay [2].

Consider `COc1ccc(NC(=O)Cn2nc3ccc(-c4ccc(C)c(C)c4)nn3c2=O)cc1OC`, for which the Inhibition in assay [1] was 11.61%; in assay [2] it was -6.17%.

On to `COc1ccc(NC(=O)Cn2nc3ccc(SC4CCCCC4)nn3c2=O)c(OC)c1`, for which the values for the Inhibition in assay [1] and in assay [2] were 7.02% and -7.62%, respectively.

As for `Cc1ccc(C)c(NC(=O)Cn2nc3cc(C)nc(Nc4ccc(F)cc4)n3c2=O)c1`, the Inhibition is given as -0.57% in assay [1] and -5.84% in assay [2].

As to `CCc1ccc(N(Cc2ccc(Cl)cc2)S(=O)(=O)c2cccn3c(C)nnc23)cc1`, the Inhibition is reported as 0.63% in assay [1] and -8.46% in assay [2].

Regarding `CCc1cccc(NC(=O)Cn2nc3c(SCc4ccc(Cl)cc4)nccn3c2=O)c1`, the Inhibition in assay [1] was -8.25%; in assay [2], -12.19%.

As to `COc1cccc(-n2ccn3c(SCC(=O)Nc4cc(F)ccc4F)nnc3c2=O)c1`, the results for the Inhibition in assay [1] and in assay [2] were 11.04% and -6.25%, respectively.

Take `CCOC(=O)c1ccccc1NC(=O)Cn1nc2c(Sc3ccccc3)nccn2c1=O`: the Inhibition in assay [1] was 8.61%; in assay [2] it was -3.65%.

Take `O=c1c2nnc(SCc3ccc(F)cc3)n2ccn1-c1ccc(Br)cc1`: the Inhibition is 3.87% in assay [1] and -5.68% in assay [2].

For the compound `Cc1nnc2c(=O)n(CC(=O)Nc3ccc(F)cc3)c3ccccc3n12`, the Inhibition in assay [1] worked out at 15.51%; in assay [2], 1.65%.

`Cc1cccc(NC(=O)Cn2c(=O)c3nnc(C(C)C)n3c3ccccc32)c1`: the Inhibition is 1.06% in assay [1] and -8.16% in assay [2].

Take `COc1ccc(-c2cc3c4nnc(SCC(=O)Nc5ccc(C)c(F)c5)n4ccn3n2)cc1`: the Inhibition in assay [1] was 0.86%; in assay [2], -1.39%.

With `O=c1c2nnc(SCc3ccccc3F)n2ccn1-c1ccc(Br)cc1`, the figures for the Inhibition in assay [1] and in assay [2] were 14.85% and -2.34%, respectively.

As for `Cc1cc2nn(CC(=O)Nc3ccc(F)cc3)c(=O)n2c(Nc2ccccc2C)n1`, the Inhibition in assay [1] came out at 11.27%; in assay [2] it was 1.51%.

As for `CCc1nnc2c(S(=O)(=O)N(Cc3cccc(OC)c3)c3ccccc3)cccn12`, the Inhibition in assay [1] is listed as 13.09%; in assay [2], -2.65%.

Consider `CC(C)CCn1c(=O)c2ccc(C(=O)NC3CCCC3)cc2n2c(=O)n(CC#N)nc12`, for which the Inhibition in assay [1] was 11.46%; in assay [2], 0.05%.

Regarding `CCc1ccc(Cn2c(=O)c3sccc3n3c(SCc4cccc(C(F)(F)F)c4)nnc23)cc1`, the Inhibition in assay [1] was 5.26%; in assay [2], -0.8%.

With `Cc1ccc(-c2ccc3nnc(CCC(=O)NCc4ccc(Br)cc4)n3n2)cc1`, the Inhibition in assay [1] is recorded as 14.28%; in assay [2], 0.41%.

As for `O=S(=O)(c1cccn2cnnc12)N(Cc1cccc(Cl)c1)c1ccc(F)cc1`, the Inhibition in assay [1] is reported as -11.31%; in assay [2], -14.45%.

For the compound `O=C(CCc1nnc2c3cc(-c4ccc(Cl)cc4)nn3ccn12)N1CCN(c2ccccn2)CC1`, the Inhibition is given as 5.65% in assay [1] and -0.84% in assay [2].

Take `CSc1ccc(CNC(=O)Cn2nc3c(N4CCOCC4)nccn3c2=O)cc1`: the values for the Inhibition in assay [1] and in assay [2] were 19.42% and -0.45%, respectively.

For the compound `O=C(CSc1nnc2c3cc(-c4ccc(F)cc4)nn3ccn12)NCc1ccc(Cl)cc1`, the Inhibition in assay [1] is recorded as -3.32%; in assay [2], -11.03%.
